Test results from PubChem BioAssay AID1159580 (chemical genetic matrix, 2015).
Values joined by “and” are separate entries in the source; they are usually repeats but may differ in a detail not shown here. Equal values may be shown once. Hit rate of the full screen: of about 5,500 compounds, about 2,000 (36%) were called active. About 18% were inconclusive and are not listed. Cut-off read from the data, not from the text of the source: active = normalized growth mostly below about 0.91 (no sharp cut-off); inconclusive = no clear call, values can overlap the other calls; inactive = mostly above about 0.92. The list shows a part of the results.

Assay: chemical genetic growth profiling, strain panel (AID 1159580);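 note: tested at 20 µM; growth read once vehicle control cultures reached saturation at 30 °C; 1 = growth at the plate median or of vehicle wells; lower values mean less growth of the strain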
Conditions: S. cerevisiae deletion strains, growth OD

Measured: normalized growth

NS(=O)(=O)c1cc2c(cc1Cl)NC(C1CC3C=CC1C3)NS2(=O)=O (stereo unspecified)
inactive: locus YAL013W, strain DEP1, stronger effect = lower value 1 | locus YAL021C, strain ccr4, stronger effect = lower value 1 | locus YAL026C, strain drs2, stronger effect = lower value 0.99 | locus YAL030W, strain snc1, stronger effect = lower value 0.99 | locus YAL040C, strain CLN3, stronger effect = lower value 0.979 | locus YBL061C, strain skt5, stronger effect = lower value 1 | locus YBR009C, strain hhf1, stronger effect = lower value 0.982 | locus YBR021W, strain FUR4, stronger effect = lower value 1.03 | locus YBR023C, strain chs3, stronger effect = lower value 0.991 | locus YBR171W, strain sec66, stronger effect = lower value 0.981 | locus YBR229C, strain ROT2, stronger effect = lower value 0.96 | locus YBR231C, strain swc5, stronger effect = lower value 0.989 | locus YBR279W, strain paf1, stronger effect = lower value 0.996 | locus YCL011C, strain gbp2, stronger effect = lower value 0.989 | locus YCL016C, strain dcc1, stronger effect = lower value 0.995 | locus YCL029C, strain bik1, stronger effect = lower value 0.941 | locus YCL061C, strain MRC1 (second series), stronger effect = lower value 0.99 | locus YCL061C, strain MRC1, stronger effect = lower value 0.991 | locus YCL069W, strain vba3, stronger effect = lower value 0.997 | locus YCR088W, strain abp1, stronger effect = lower value 0.991 | locus YDL005C, strain med2, stronger effect = lower value 0.983 | locus YDL035C, strain GPR1, stronger effect = lower value 1.01 | locus YDL040C, strain nat1, stronger effect = lower value 0.994 | locus YDL074C, strain BRE1, stronger effect = lower value 1.01 | locus YDL101C, strain DUN1, stronger effect = lower value 0.967 | locus YDL134C, strain PPH21, stronger effect = lower value 0.99 | locus YDL185W, strain tfp1, stronger effect = lower value 0.959 | locus YDL192W, strain arf1, stronger effect = lower value 0.992 | locus YDR001C, strain nth1, stronger effect = lower value 0.985 | locus YDR069C, strain doa4, stronger effect = lower value 1.01 | locus YDR101C, strain arx1, stronger effect = lower value 1 | locus YDR137W, strain rgp1, stronger effect = lower value 1.01 | locus YDR150W, strain NUM1, stronger effect = lower value 0.981 and 1 | locus YDR159W, strain sac3, stronger effect = lower value 0.987 | locus YDR162C, strain NBP2, stronger effect = lower value 0.911 | locus YDR195W, strain ref2 0.963 | locus YDR297W, strain sur2, stronger effect = lower value 0.991 | locus YDR318W, strain mcm21, stronger effect = lower value 1.02 | locus YDR334W, strain swr1, stronger effect = lower value 0.995 | locus YDR335W, strain msn5, stronger effect = lower value 0.991 | locus YDR363W, strain ESC2, stronger effect = lower value 0.956 | locus YDR388W, stronger effect = lower value 1 | locus YDR392W, strain spt3, stronger effect = lower value 0.924 | locus YDR502C, strain sam2, stronger effect = lower value 0.978 | locus YEL003W, strain gim4, stronger effect = lower value 0.997 | locus YEL037C, strain rad23, stronger effect = lower value 0.999 | locus YEL061C, strain CIN8 (second series), stronger effect = lower value 0.984 | locus YEL061C, strain CIN8, stronger effect = lower value 0.989 | locus YER002W, strain NOP16, stronger effect = lower value 0.987 | locus YER015W, strain faa2, stronger effect = lower value 0.994 | locus YER016W, strain bim1, stronger effect = lower value 0.994 | locus YER110C, stronger effect = lower value 0.937 | locus YER111C, strain swi4, stronger effect = lower value 0.98 | locus YER155C, strain BEM2 (second series), stronger effect = lower value 0.974 | locus YER155C, strain BEM2, stronger effect = lower value 0.988 | locus YER167W, strain BCK2, stronger effect = lower value 1.04 | locus YFR010W, strain ubp6, stronger effect = lower value 0.988 | locus YGL078C, strain dbp3, stronger effect = lower value 0.986 | locus YGL086W, strain mad1, stronger effect = lower value 1.03 | locus YGL167C, strain pmr1, stronger effect = lower value 0.987 | locus YGL173C, strain kem1, stronger effect = lower value 0.994 | locus YGL227W, strain vid30, stronger effect = lower value 0.978 | locus YGL240W, strain doc1, stronger effect = lower value 0.977 | locus YGL248W, strain PDE1, stronger effect = lower value 0.979 | locus YGL253W, strain hxk2, stronger effect = lower value 0.995 | locus YGR078C, strain PAC10, stronger effect = lower value 1.01 | locus YGR135W, strain pre9, stronger effect = lower value 0.987 | locus YGR229C, strain SMI1, stronger effect = lower value 0.998 | locus YGR252W, strain gcn5, stronger effect = lower value 1.07 | locus YHR013C, strain ard1, stronger effect = lower value 0.962 | locus YHR027C, strain rpn1, stronger effect = lower value 0.993 | locus YHR030C, strain SLT2, stronger effect = lower value 1 and 1.02 | locus YHR079C, strain IRE1 (second series), stronger effect = lower value 1.01 | locus YHR079C, strain IRE1, stronger effect = lower value 1.02 | locus YHR094C, strain hxt1, stronger effect = lower value 0.998 | locus YHR129C, strain ARP1, stronger effect = lower value 0.994 | locus YHR142W, strain chs7, stronger effect = lower value 1 | locus YHR200W, strain rpn10, stronger effect = lower value 0.997 | locus YIL066C, strain RNR3, stronger effect = lower value 0.989 | locus YIL073C, strain SPO22, stronger effect = lower value 1.08 | locus YIL125W, strain kgd1, stronger effect = lower value 0.992 | locus YIR030C, strain dcg1, stronger effect = lower value 0.984 | locus YJL092W, strain hpr5, stronger effect = lower value 0.99 | locus YJL095W, strain BCK1 (second series), stronger effect = lower value 0.99 | locus YJL095W, strain BCK1, stronger effect = lower value 1.01 and 1.06 | locus YJL115W, strain asf1, stronger effect = lower value 0.997 | locus YJL129C, strain trk1, stronger effect = lower value 0.986 | locus YJL134W, strain LCB3, stronger effect = lower value 0.984 | locus YJL154C, strain vps35, stronger effect = lower value 0.988 | locus YJL164C, strain tpk1, stronger effect = lower value 0.997 | locus YJL166W, strain qcr8, stronger effect = lower value 0.997 | locus YJL168C, strain set2, stronger effect = lower value 0.992 | locus YJL187C, strain SWE1 (second series), stronger effect = lower value 0.975 | locus YJL187C, strain SWE1, stronger effect = lower value 0.989 | locus YJR043C, strain POL32, stronger effect = lower value 1.06 | locus YJR066W, strain TOR1, stronger effect = lower value 0.976
